The source made the active and inactive calls. The calls were made as follows: active = hit-call score of the fitted dose curve at least 0.9, where 1 is the maximum; inactive = score below 0.9.

Read-out in the assay: ATP-citrate lyase (ACLY), ACLY (gene 47)
Description: LTEA_HepaRG_ACLY: Life Technologies and Expression Analysis (LTEA) Assay for ATP-citrate lyase (ACLY) using HepaRG (AID 2283466). The note with it: mRNA level, 48 h; actives raise or lower the signal. How it is done:
LTEA_HepaRG is a cell based, multiplexed-readout assay that uses HepaRG, a human liver cell line, with measurements taken at 48 hours after chemical dosing on a 96-well plate.LTEA_HepaRG_ACLY is one of 102 assay component(s) measured in the LTEA HepaRG cell culture assay. It is a marker of Steatosis.Data from the assay component LTEA_HepaRG_ACLY was analyzed into 1 endpoint. This assay endpoint, LTEA_HepaRG_ACLY, was analyzed with bidirectional fitting relative to DMSO as the negative control and baseline of activity. Using a type of inducible reporter, measures of mRNA induction for gain or loss-of-signal activity can be used to understand regulation of transcription factor activity. To generalize the intended target to other relatable targets, this assay endpoint is annotated to the lyase intended target family, where the subfamily is steatosis.
A total of 1060 chemcials from the ToxCast library were tested in eight-point concentration-response experiments. Cell culture and cytotoxicity assays were conducted at Thermo Fisher Scientific's Custom Services facility (Madison, WI). A single lot of human HepaRG cells (Thermo Fisher Scientific, Frederick, MD) was used for the cell culture experiments. 96-well format collagen type I coated plates of human HepaRG cells were prepared using established methods. Briefly, cryopreserved HepaRG cells were thawed, plated at a density of approximately 100,000 cells/well in HepaRG Thaw, Plate, and General Purpose media (HPRG770, Thermo Fisher Scientific), and incubated for 48 hours. 0.5% DMSO was selected as vehicle control to balance the requisite need of DMSO in HepaRG cultures to maintain differentiation (for example, baseline metabolism, proportions of hepatocytes vs. cholangiocytes), while enabling further hepatic receptor pathway activation (for example, PXR and CAR) in response to chemical exposure. 48 hours after plating, the culture medium was replaced with HepaRG Serum-Free Incudtion Media. Cells were exposed to each test chemical in duplicate and maintained in CO2 incubators for another 48 hours. Chemical plates were thawed to room temperature and 200x concentrations of treatment groups were prepared. 8-point conentration-reponse curves were made with the highest exposure at 100 uM, followed by half-log dilutions, all in 0.5% DMSO. Each test plate contained variouse controls, induction positive controls (1mM phenobarbital), cytotoxicity positive controls ([…] aflatoxin B1), vehicle controls (0.5% DMSO), and total lysis controls (0.5% DMSO). Cell morphology images were taken using an Essen IncuCyte FLR automated microscope, with six 96-well plates imaged in about 24 minutes. Images were captured and exported and JPEG files. Spent culture media was transfered to black-well plates for the LDH assay, and remaining media was sorted at -80 C for later use. Cells were treated with RLT buffer and frozen until shipped for gene expression analysis. Total RNA was isolated from the cell suspension in 75 uL of Buffer RLT (Qiagen, Germantown, MD 20874) by Quintiles/Expression Analysis (Durham, NC) using a custom isolation procedure. Total RNA from each plate well was transferred to a preamplification plate. Fluidigm's 96.96 Dynamic ArrayTM (Fluidigm, Amsterdam, the Netherlands) technology was used for gene expression analyses by quantitative reverse transcription polymerase chain reaction (qRT-PCR, performed by Quintiles/Expression Analysis, Durham, NC)89. Standard TaqManTM Assays (Applied Biosystems/ThermoFisher Scientific, Foster City, CA) were used to assess the expression of 93 genes selected based on their selectivity and sensitivity to important hepatic receptors known to be modulated by environmental chemicals; importance in human hepatocyte functionality; and hepatotoxicity. […]
Regarding `CC1(C)C(C(=O)OC(C#N)c2cccc(Oc3ccccc3)c2)C1(C)C` (stereo not given), the result was inactive.

As for `Cn1c(-c2ccccc2)cc(-c2ccccc2)[n+]1C`, the call was inactive. Still for that read-out and setting: as for `COCC(C)N(C(=O)CCl)c1c(C)csc1C` (stereo not given), the entry is “inactive”. On the same count and under the same terms, as for `Clc1nc(Cl)nc(Nc2ccccc2Cl)n1`, the entry is “inactive”; as for `CCSC(=O)N1CCCCCC1`, “inactive”; as for `Cc1cnc(C2=NC(C)(C(C)C)C(=O)N2)c(C(=O)O)c1` (stereo not given), “inactive”. `C=CCOC(=O)C(C)(C)OC(=O)c1cc(-n2c(=O)cc(C(F)(F)F)n(C)c2=O)ccc1Cl`: the compound was classed as inactive. Still for that read-out and setting: as for `CCOc1nc(F)cc2nc(S(=O)(=O)Nc3c(Cl)cccc3Cl)nn12`, the entry is “inactive”. As to `CCNP(=S)(OC)O/C(C)=C/C(=O)OC(C)C` (stereo not given), the half-maximal activity concentration (AC50) (as a rule, the concentration at which the activity in the assay is half-maximal) was 67 µM (active). On to `CC(C)Nc1nc(Cl)nc(NC(C)C)n1`, for which the compound was classed as inactive. The same measure, in the same setting: the value for `CCC(C)n1c(=O)[nH]c(C)c(Br)c1=O` (stereo not given) was “inactive”; that for `Cc1nc(N(C)C)nc(OC(=O)N(C)C)c1C` was “inactive”. With `CCN(CC)c1nc(C)cc(OP(=S)(OC)OC)n1`, the outcome was inactive. On the same count and under the same terms, as for `N#Cc1c(Cl)cccc1Cl`, the entry is “inactive”; as for `CN/C(=N\[N+](=O)[O-])NCc1cnc(Cl)s1`, “inactive”; as for `COc1cc(Cl)c(OC)cc1Cl`, “inactive”. Regarding `COc1cc(OC)nc(NC(=O)NS(=O)(=O)c2ncccc2OCC(F)(F)F)n1`, the outcome was inactive.

Consider `CCN(CC)C(=O)C(C)Oc1cccc2ccccc12` (stereo not given), for which the compound was called inactive. The same measure, in the same setting: as for `COCC(=O)N(c1c(C)cccc1C)C(C)C(=O)OC` (stereo not given), the entry is “inactive”. Still for that read-out and setting: as for `COC(=O)NC(=S)Nc1ccccc1NC(=S)NC(=O)OC`, the entry is “inactive”; as for `CC(C)Oc1cccc(NC(=O)c2ccccc2C(F)(F)F)c1`, “inactive”; as for `C=C(C)CN(CC)c1c([N+](=O)[O-])cc(C(F)(F)F)cc1[N+](=O)[O-]`, “inactive”.

For the compound `Nc1c(Cl)c(F)nc(OCC(=O)O)c1Cl`, the call was inactive. The same measure, in the same setting: the value for `Cc1ccc(N=CN(C)C=Nc2ccc(C)cc2C)c(C)c1` was “inactive”. Still for that read-out and setting: as for `CCOP(=O)(OCC)Oc1nc(Cl)c(Cl)cc1Cl`, the entry is “inactive”; as for `O=C1C2CC=CCC2C(=O)N1SC(Cl)(Cl)Cl` (stereo not given), “inactive”; as for `COP(=S)(OC)SCn1nnc2ccccc2c1=O`, “inactive”. In the case of `CCCCC(C#N)(Cn1cncn1)c1ccc(Cl)cc1` (stereo not given), the AC50 is 50 µM (active). For the compound `COC(=O)c1c(C(F)F)nc(C(F)(F)F)c(C2=NCCS2)c1CC(C)C`, the compound was called inactive. Same read-out and setting: the value for `CCCC(=NOCC)C1=C(O)CC(CC(C)SCC)CC1=O` (stereo not given) was “inactive”. In the case of `CCOc1nc(C(Cl)(Cl)Cl)ns1`, the concentration at half-maximal activity (AC50) is 23.8 µM (active).

Consider `CC1(C)CON(Cc2ccccc2Cl)C1=O`, for which the result was inactive. The same measure, in the same setting: as for `CNC(=O)N(C)c1nnc(C(C)(C)C)s1`, the entry is “inactive”. Turning to `COP(=S)(OC)Oc1ccc([N+](=O)[O-])c(C)c1`, the result was inactive. With `CC(C)C1(C)N=C(c2ncccc2C(=O)O)NC1=O` (stereo not given), the call was inactive. For the compound `CC1(C)C(C=C(Cl)Cl)C1C(=O)OC(C#N)c1cccc(Oc2ccccc2)c1` (stereo not given), the outcome was inactive.

In the case of `CCCCOCN(C(=O)CCl)c1c(CC)cccc1CC`, the outcome was inactive. `CCNC(=O)NC(=O)C(C#N)=NOC`: the call was inactive. In the case of `CC(C)(C)C(=O)C(Oc1ccc(Cl)cc1)n1cncn1` (stereo not given), the AC50 was 66.5 µM (active). For the compound `Cc1c(COC(=O)[C@@H]2[C@H](/C=C(\Cl)C(F)(F)F)C2(C)C)cccc1-c1ccccc1`, the compound was called inactive.

The record behind these values is PubChem BioAssay (EPA / NIEHS).
